High-throughput results deposited in PubChem by National Center for Advancing Translational Sciences (NCATS).
BAZ2B inh – inhibitors of human BAZ2B bromodomain; AlphaScreen BAZ2B-H3K14Ac peptide displacement; Q9UIF8; hit rate 4.4% among 360,000; AID 504333; Potency, µM (titrated, usually from 114 µM), inactives show at the top dose activity change, negative = inhibition, actives largely listed as inhibitors; note: % is set by controls: 0 for no effect and ±100 for the full control effect; nearly all actives have a fitted effect of over 60% in size
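In this displacement format the biotinylated H3(5-23) peptide acetylated at Lys14 serves as ligand at 50 nM, with BAZ2B at 50 nM in PBS pH 7.4 containing 0.01% Tween-20. Donor and acceptor beads are 10 ug/mL final.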
G9a block – blocks human histone lysine methyltransferase G9a; AID 504332; G9a H3K9 monomethylation, AlphaScreen, 2 h; hit rate 8.8% among 350,000; Q96KQ7; Potency, µM (top dose mostly 102 µM), without a hit: at the highest dose activity, negative = inhibition, hits mostly inhibitors; note: % is set by controls: 0 for no effect and ±100 for the full control effect; nearly all actives have a fitted effect of over 75% in size
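Enzyme 20 nM + cpd, 15 min RT; add b-H3K9 pep 500 nM / SAM 20 uM; 2 h RT; anti-H3K9me1 Ab 0.5 ug/mL + SA donor / anti-rabbit acceptor beads 20 ug/mL each, 10 min; AlphaScreen read.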
JMJD2A Tudor inh – blocks the human JMJD2A Tudor domain | AlphaScreen JMJD2A-Tudor / H3K4me3 peptide binding | hit rate 4.4% among 390,000 | Potency, µM (series often up to 114 µM), without a hit: top-dose activity change, negative = inhibition, usual class: inhibitors | O75164; note: % is set by controls: 0 for no effect and ±100 for the full control effect; nearly all actives have a fitted effect of over 50% in size
GLS inhibitor – blocks human kidney-isoform glutaminase activity; GLS enzymatic activity, qHTS titration; Potency, µM (titrated, usually from 45.5 µM), inactives show at the top dose activity change, negative = inhibition, actives largely listed as inhibitors; hit rate 0.21% among 410,000; AID 624170; note: % is set by controls: 0 for no effect and ±100 for the full control effect
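Two-point fluorescence kinetic (t0, 30 min RT) for hKGA; glutamate detected via glutamate oxidase–HRP–Amplex Red. Substrate: 1 mM L-glutamine solution; buffer 45 mM KH2PO4, pH 8.2.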
HP1b binding inh – blocks HP1-beta chromodomain binding to methylated histone tails; P83916; AlphaScreen HP1-beta / biotin-H3K9me3 peptide binding; Potency, µM (series often up to 114 µM), for inactives: at the top dose activity change, negative = inhibition, most hits filed as inhibitors; hit rate 0.56% among 390,000; AID 540317; note: nearly all actives have a fitted effect of over 70% in size
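Compound inhibition of the preformed complex between 50 nM HP1-beta and 50 nM biotinylated H3K9me3 peptide was read by AlphaScreen. Buffer was PBS pH 7.4 with 0.01% Tween-20. Incubations ran 30 min at room temperature, with 10 ug/mL donor/acceptor beads.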
An asterisk follows results filed as active; ? = inconclusive; · = no result given; [ ] = another dose, or the depositor's remark. Sampled rows, rich in hits. Any-hit rate of the full collection: about 10%. Calls come from the whole dose curve; as a rule, active = well fitted curve in the direction sought with a large enough effect; inconclusive = small, poorly fitted or top-dose-only effect, or another doubt; inactive = no such curve, though single readings can be large; an effect the other way counts as inactive or inconclusive. Potency is the fitted concentration of half-maximal effect.

SMILES	BAZ2B inh	G9a block	JMJD2A Tudor inh	GLS inhibitor	HP1b binding inh
Cc1c(Br)c([N+](=O)[O-])nn1CC(=O)Nc1ccc(Cc2ccncc2)cc1	?	45µM*	-31%	5%	2%
Nc1nc(=O)n(C2CC(O)C(CO)O2)cc1F (stereo unspecified)	·	·	-10%	-3%	42%
COc1ccc(NC(=O)Cc2ccc(C)cc2)cc1S(=O)(=O)N1CCCCC1	10%	-5%[12.7 µM]	-13%	-4%	31%
Cc1cccc(-n2c(O)c(C=Nc3ccccc3O)c3ccccc3c2=O)n1	-25%	23%	-19%	-18%	-12%
COc1ccc(CC(=O)Nc2nnc3n2CCS3)cc1	?	?	56µM*	-2%	17%[57 µM]
O=C1N=C2N(CCN3CCCCC3)c3ccccc3N2/C1=C\c1ccc([N+](=O)[O-])o1	-2%	-12%[12.7 µM]	·	·	·
Cc1ccc(C(=O)/C=C/c2ccccc2[N+](=O)[O-])cc1	?	?	?	0%	?
COc1cccc(N=Nc2ccc3ccccc3c2O)c1	1.6µM*	·	2.8µM*	-5%	?
O=C(CN1C(=O)NC(c2ccccc2)(c2ccccc2)C1=O)NCCNCCO	-1%	8%[59 µM]	-14%	?	32%
CCN(CC)CCN(C(=O)CCS(=O)(=O)c1ccccc1)c1nc2c(C)cc(C)cc2s1	-3%	45µM*	-23%	6%	15%
Oc1ccc(O)c(Cc2nc3ccccc3s2)c1	?	10µM*	13µM*	?	20µM*
c1csc(-c2nnc(N3CCCCCC3)c3ccccc23)c1	?	10µM*	1.3µM*	3%	?
O=C(CNC(=O)c1ccc(Cl)cc1)NCCCn1ccnc1	79µM*	-37%	7%[57.1 µM]	-7%	19%
COC(=O)C1=C(C)OC(N)=C(C#N)C1c1ccc(OC)c(OC)c1OC (stereo unspecified)	6%	-1%[12.7 µM]	5%[57.1 µM]	18%	25%
CCN1C(C(=O)c2ccccc2)=C(OC(=O)COc2ccc(OC)cc2)c2ccccc2S1(=O)=O	?	11µM*	?	22%	3%
CSCC[C@H](NC(=O)[C@H](Cc1ccccc1)NC[C@@H](NC[C@@H](N)CS)C(C)C)C(=O)O	·	20µM*	·	·	·
Cc1ccc(C(=O)C(C)OC(=O)C2CC(=O)N(C3CCCCC3)C2)cc1 (stereo unspecified)	0%	·	-19%	0%	15%
CN(NC(=S)Nc1ccc(OC(F)F)cc1)C(=S)Nc1ccc(OC(F)F)cc1	-5%	?	-9%	?	-4%
COc1ccc(CN2C(=O)CCC2(C)c2nc3ccccc3[nH]2)cc1 (stereo unspecified)	·	·	·	3%	·
O=C(O)c1cccc(N/N=C(\N=Nc2ccccc2)c2ccccc2)c1	14µM*	?	40µM*	25%	35µM*
Cc1ccc(C(C[N+](=O)[O-])c2c(C)[nH]n(-c3ccccc3)c2=O)cc1 (stereo unspecified)	?	?	-24%	11%	12%
COc1ccc2[nH]c(C)c(CCN3C(=O)C4CC=CCC4C3=O)c2c1 (stereo unspecified)	?	?	25µM*	17%	-14%
Cc1ccccc1COC[C@H](CC(C)C)N1CCN(C(=O)c2cccc(C(F)(F)F)c2)CCC1=O	-2%	-2%	-11%	2%	42%
COCCNc1nc(-c2ccoc2)nc2ccccc12	·	-2%[0.501 µM]	·	·	·
COc1cc(SC)ccc1C(=O)N1CCN(c2ccccc2F)CC1	-20%	-1%	?	-6%	-12%
CC(=O)O[C@H]1C[C@@H]2CCC3C(CC[C@@]4(C)[C@H]3C[C@H]([N+]3(C)CCCCC3)[C@@H]4OC(C)=O)[C@@]2(C)C[C@@H]1[N+]1(C)CCCCC1 (stereo partly specified)	·	9%[12.7 µM]	·	·	·
COc1ccc(S(=O)(=O)NNC(=O)c2cccs2)cc1	-12%	45µM*	-9%	37%	27%
Cc1ccc(S(=O)(=O)Nc2ccc(-c3cn4ccc(C)cc4n3)cc2)cc1	-10%	45µM*	?	9%	2%
CC(C)(C)Cc1nnc(NS(=O)(=O)c2ccccc2)s1	-19%	79µM*	-13%	13%	-1%
